Screens (PubChem BioAssay)
Only some compounds are listed: those with a hit (about 12% of all), similar ones and a draw of the others.
BAZ2B block – qHTS Assay for Inhibitors of BAZ2B; Bromodomain adjacent to zinc finger domain protein 2B (Homo sapiens), Q9UIF8; AlphaScreen BAZ2B-H3K14Ac peptide displacement; Potency, µM (highest dose often 114 µM), for inactives: top-dose activity change, negative = inhibition, usual class: inhibitors; hit rate 4.4% among 360,000; AID 504333, 2011; also: % is scaled to controls: 0 for no effect and ±100 for the full control effect; nearly all actives have a fitted effect of over 60% in size
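AlphaScreen displacement of biotin-H3(5-23)K14Ac peptide (50 nM final) from BAZ2B (50 nM final) in PBS pH 7.4, 0.01% Tween-20; complex preformed 30 min RT, then compounds (top 110 uM) 30 min RT, beads 20 min dark.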
G9a block – qHTS Assay for Inhibitors of Histone Lysine Methyltransferase G9a. AID 504332, 2011. G9a H3K9 monomethylation, AlphaScreen, 2 h. hit rate 8.8% among 350,000. Potency, µM (series often up to 102 µM), for inactives: at the highest dose activity, negative = inhibition, actives largely listed as inhibitors; also: % is scaled to controls: 0 for no effect and ±100 for the full control effect; nearly all actives have a fitted effect of over 75% in size
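AlphaScreen detection with an anti-monomethyl H3K9 antibody quantified product after a 2 h room-temperature reaction containing 500 nM biotinylated H3K9 peptide, 20 µM SAM and 20 nM enzyme, which had been preincubated 15 min with compound.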
JMJD2A Tudor inh – qHTS Assay for Inhibitors of JMJD2A-Tudor Domain. Lysine-specific demethylase 4A (Homo sapiens), O75164. AlphaScreen JMJD2A-Tudor / H3K4me3 peptide binding. Potency, µM (top dose mostly 114 µM), without a hit: top-dose activity change, negative = inhibition, actives largely listed as inhibitors. hit rate 4.4% among 390,000. AID 504339, 2011; also: % is scaled to controls: 0 for no effect and ±100 for the full control effect; nearly all actives have a fitted effect of over 50% in size
Sfp inh – qHTS Assay for Inhibitors of Bacillus subtilis Sfp phosphopantetheinyl transferase (PPTase) | Biochemical Sfp PPTase activity, qHTS | Potency, µM, inactives show largest response in the series, negative = inhibition, most hits filed as inhibitors | hit rate 3.5% among 310,000;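 also: the enzyme is Sfp with the accession as filed and its product quenches rhodamine fluorescence; 0% = enzyme reaction without inhibitor and -100% = no enzyme wells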
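Sfp 15 nM + cpd, 15 min RT; start w/ rhodamine-CoA 5 uM, BHQ-2-YbbR 12.5 uM (final); 50 mM Hepes pH 7.6, 10 mM MgCl2, 0.01% NP-40, 0.01% BSA; read 525/598 nm at 0 and 30 min.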
TDP1 block – qHTS Assay for Inhibitors of Tyrosyl-DNA Phosphodiesterase (TDP1); Tyrosyl-DNA phosphodiesterase 1 (Homo sapiens), Q9NUW8; recombinant TDP1, AlphaScreen DNA substrate cleavage; Potency, µM (top dose mostly 130 µM), for inactives: at the top dose activity change, negative = inhibition, most hits filed as inhibitors; hit rate 0.28% among 350,000; also: % is scaled to controls: 0 for no effect and ±100 for the full control effect; nearly all actives have a fitted effect of over 40% in size
Target sequence (Q9NUW8 whole entry, looked up): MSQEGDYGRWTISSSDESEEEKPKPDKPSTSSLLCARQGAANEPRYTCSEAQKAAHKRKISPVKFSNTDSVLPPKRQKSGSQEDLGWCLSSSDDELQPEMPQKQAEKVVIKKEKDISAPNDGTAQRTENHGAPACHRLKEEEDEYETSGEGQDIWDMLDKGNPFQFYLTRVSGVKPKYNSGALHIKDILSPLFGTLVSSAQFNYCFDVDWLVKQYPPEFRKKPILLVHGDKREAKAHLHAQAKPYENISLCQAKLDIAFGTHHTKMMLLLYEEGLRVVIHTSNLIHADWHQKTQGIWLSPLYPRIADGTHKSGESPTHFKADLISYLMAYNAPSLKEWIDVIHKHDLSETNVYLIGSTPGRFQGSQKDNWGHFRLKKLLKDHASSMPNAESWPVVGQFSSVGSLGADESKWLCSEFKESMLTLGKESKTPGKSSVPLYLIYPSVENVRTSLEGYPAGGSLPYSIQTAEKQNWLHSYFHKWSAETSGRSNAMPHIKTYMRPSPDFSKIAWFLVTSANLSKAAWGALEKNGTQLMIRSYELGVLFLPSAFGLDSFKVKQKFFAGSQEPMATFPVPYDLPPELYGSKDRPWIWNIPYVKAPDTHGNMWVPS
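Enzyme-compound mixtures sat 15 min at room temperature, followed by a 5 min reaction with 15 nM final substrate and 10 min with AlphaScreen beads. Recombinant human Tdp1 was used at 1 nM final.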
HP1b binding inh – HTS for Inhibitors of HP1-beta Chromodomain Interactions with Methylated Histone Tails; Chromobox protein homolog 1 (Homo sapiens), P83916; AlphaScreen HP1-beta / biotin-H3K9me3 peptide binding; Potency, µM (highest dose often 114 µM), inactives show at the top dose activity change, negative = inhibition, usual class: inhibitors; hit rate 0.56% among 390,000; AID 540317, 2011; also: nearly all actives have a fitted effect of over 70% in size
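HP1-beta protein (50 nM final) preincubated 30 min at room temperature with biotinylated H3(1-18)K9me3 peptide (50 nM) in PBS pH 7.4, 0.01% Tween-20, then compound added for 30 min. AlphaScreen streptavidin donor/nickel chelate acceptor beads (10 ug/mL final), 30 min dark, luminescence read.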
The depositor's hits bear a star; ? = inconclusive; . = not tested or not shown; [ ] = dose if it differs, or a comment. Calls follow the shape of the dose curve; as a rule, active = well fitted curve in the direction sought with a large enough effect; inconclusive = small, poorly fitted or top-dose-only effect, or another doubt; inactive = no such curve, though single readings can be large; an effect the other way counts as inactive or inconclusive. Potency is read from the fitted curve at half-maximal effect.

SMILES	BAZ2B block	G9a block	JMJD2A Tudor inh	Sfp inh	TDP1 block	HP1b binding inh
CC(C)C[C@H](NC(=O)N1CC(=O)Nc2ccccc21)C(=O)N[C@H](C(=O)O)c1ccccc1	8%	.	-14%	-3%	.	10%
Cc1cc(C)n2cc(CSc3nnnn3-c3ccccc3)nc2n1	-31%	-35%[59 µM]	-10%[57.1 µM]	4%	-1%	40%
Cc1ccccc1CNC(=O)c1ccc2c(c1)N(Cc1ccccc1)CCS2	-18%	8%[59 µM]	-17%	.	1%	54%
CCn1c2ccc(F)cc2c2nnc(NN)nc21	?	50µM*	?	?	0%	34%
O=C(Nc1cccc(F)c1)N1CC2(CCN(C(=O)c3ccco3)CC2)C1	.	1%[12.7 µM]	.	-13%	.	.
COc1ccc(Cn2c(C(=O)O)c(CNCCc3cc(OC)ccc3OC)c3ccc(C)cc32)cc1	50µM*	-35%[59 µM]	?	.	11%	-2%
CCN(CC(=O)Nc1c(F)cccc1F)C(=O)c1cc([N+](=O)[O-])ccc1N1CCOCC1	2%	-45%	-8%	.	.	18%
COc1ccc([N+](=O)[O-])cc1Nc1c2ccccc2nc2ccccc12	-7%	-14%	-21%	-14%	-3%	-3%
CSCCOC(=O)COc1ccc(/C=N/NC(=O)c2nn(C)cc2Cl)cc1	-5%	40µM*	-1%	4%	5%	26%
C=CCn1c(SCC(=O)Nc2ccc3c(c2)OCO3)nnc1-c1ccccc1OC	-3%	-24%	-6%	10%	-2%	17%
Cc1ccc(C(=O)CSc2ccccn2)cc1	11%	8.9µM*	8%	50µM*	3%	25%
N/C(=N\OC(=O)CCCc1ccccc1)c1ccccc1	179%	309%	113%	2%	56µM*	140%
Cc1ccc(OCC(=O)Nc2nnc(SCc3cc(=O)n4cc(C)ccc4n3)s2)cc1	12%	0%[59 µM]	-7%	.	3%	11%[57 µM]
CN1CCN(c2ncc3nc(-c4ccc(Cl)cc4)c(=O)n(Cc4ccc(F)cc4)c3n2)CC1	.	-5%[0.501 µM]	.	-20%	.	.
O=C(CSc1nc2ccccc2c(=O)n1Cc1ccccc1)Nc1ccc(Br)cc1C(=O)O	50µM*	?	-28%	16%	10%	11%
C=C(Cl)COc1cc(C)cc2oc(=O)cc(CC)c12	-3%	1%	4%	7%	5%	44%
Cn1c(=O)c2ncn(C)c2n(C)c1=O	.	.	-6%	.	.	7%
Nc1nc(-c2ccc3c(c2)OCCO3)c(CC(=O)O)s1	-31%	.	-19%	-20%	1%	19%
NS(=O)(=O)c1ccc(NC(=S)N2CCC(Cc3ccccc3)CC2)cc1	?	14µM*	?	22µM*	.	?
COc1ccccc1CNc1ncncc1-c1ccccc1C(F)(F)F	.	2%[0.501 µM]	.	-1%	.	.
Cc1nc(NC(=O)CSc2cc(C)c3ccccc3n2)c(Cl)cc1Cl	0%	45µM*	-27%	?	-3%	22%
CN1CCC(=O)N([C@H](CO)c2ccccc2)CC1	-27%	45µM*	-20%	14%	.	52%
N#Cc1ccc(C(=O)NCC(c2ccco2)N2CCCC2)cc1 (configuration not stated)	6%	?	19%[11.4 µM]	19%	5%	38%
O=C(O)CC/C(=C\c1ccc(N2CCOCC2)c([N+](=O)[O-])c1)c1nc2ccccc2s1	35µM*	?	?	17%	3%	-11%
COc1cc(C(=O)N(C)CCOc2ccc(C)cc2)ccc1OC1CCN(C(C)=O)CC1	-4%	-5%	-13%	4%	3%	33%
SMILES	BAZ2B block	G9a block	JMJD2A Tudor inh	Sfp inh	TDP1 block	HP1b binding inh
C=CCN(CC=C)C(=O)COC(=O)c1ccc(Sc2ncn[nH]2)c([N+](=O)[O-])c1	?	28µM*	-21%	6%	5%	-1%
Oc1ccc(Nc2nc3ccccc3nc2Nc2ccc(O)cc2)cc1	50µM*	10µM*	?	-29%	-2%	?
Cc1c(Cl)cccc1-c1ccc(CNCCSc2nnnn2-c2ccccc2)o1	?	-33%[59 µM]	3%	.	2%	3%
CCN1CCN(S(=O)(=O)c2ccc(Cl)c(C(=O)NC3CCC(C)CC3)c2)CC1 (configuration not stated)	-7%	-2%[12.7 µM]	-8%	.	1%	29%
O=C(Nc1cccnc1)c1ccccc1O	-30%	6%[59 µM]	-8%	16%	-3%	37%
O=C(Nc1ccc2c(c1)oc1ccccc12)N1CCOCC1	4%	6%	-7%	18%	0%	48%
CCN1CCN(c2cc(C)c3cc(NC(=S)N4CCCCC4)ccc3n2)CC1	-32%	45µM*	-35%	-10%	-2%	-13%
C=CCC[C@H](Cc1ccc(F)cc1)C(=O)OC[C@H](Cc1c[nH]c2ccccc12)NC(=O)[C@@H](CC=C)CC(=O)NCCO	.	.	?	.	3%	1%
CNC(=O)C1CCC(Cn2c(=O)c3sccc3n(CC(=O)Nc3ccc(C)cc3C)c2=O)CC1 (configuration not stated)	-8%	9%[59 µM]	-10%	.	5%	28%
COc1ccc2c(/C=C/c3cc[n+](C)cc3)c[nH]c2c1	-8%	50µM*	-18%	5%	.	-10%
COc1ccc2oc(C(=O)OCC(=O)N(C)CC(=O)Nc3ccc(C)cc3)c(C)c2c1	4%	50µM*	-13%	.	0%	18%
CCCn1c(C(=O)OC)cc2c1ccn2-c1ccc(F)cc1	?	71µM*	?	?	4%	-10%
CC(C)SC1=NC(C)(C)C=C(/C=C/c2ccc(Cl)cc2Cl)N1	?	45µM*	-31%	3%	5%	-19%
Cc1ccc(NC(=O)c2cccnc2)cc1S(=O)(=O)N1CCOCC1	-6%	50µM*	-16%	.	0%	33%
Cc1cccc(CN2CCN(c3ccccn3)CC2)c1	.	.	3.2µM*	.	.	?
O=C(CCCN1C(=O)/C(=C/c2cccc(Br)c2)SC1=S)Nc1cccnc1	-28%	?	?	-16%	1%	5%
Nc1ccc2c(c1)C(=O)N(CCCCCC(=O)O)C2	-4%	21%[59 µM]	-12%	27%	-2%	30%
O=C(Nc1ccc2nc3n(c(=O)c2c1)CCCCC3)C(=O)N1CCN(c2ccccc2F)CC1	15%	-2%	35µM*	12%	7%	3%
COc1ccc(C2=NOC3(CC(=O)N(c4ccc(F)cc4)C3=O)C2)cc1 (configuration not stated)	-19%	50µM*	-14%	1%	4%	29%
CCOC(=O)N1CCN(C(=O)CSc2ccccc2)CC1	2%	-18%[59 µM]	10%	-10%	4%	44%
